# The panel holds about 79,000 compounds, 15% with a hit somewhere; the sample as a whole holds those more often. Values without a mark were called inactive. Calls of active or inactive are those of the source. Rule as the data show it: active = growth inhibition above about 70%; inactive = the rest.
# Assay: NCI Yeast Anticancer Drug Screen. Data for the sgs1 mgt1 strain (AID 161);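 also: 0% = growth of cultures given vehicle only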
# Conditions: S. cerevisiae sgs1 mgt1 strain, at 5.0 µM (retest, dose inferred, filed as 0.5), active compounds read high
# Summary of the method: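 Growth of a repair-deficient yeast mutant was monitored after compound treatment and expressed as inhibition relative to vehicle-treated cultures.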
row,Structure (SMILES),growth inhibition
1,c1ccc(-c2cc(C3CO3)c3ccccc3n2)cc1 (stereo not given),-1%
2,S=C1C(=Nc2ccccc2)N(c2ccccc2)/C(=N\c2ccccn2)N1c1ccccc1,10%
3,CCC(OC(C)=O)C1CC(C(C)C)CCC1C (stereo not given),-7%
4,CC(C)=CCc1c2c(c(O)c3c(=O)c(-c4ccc(O)c(O)c4)coc13)C=CC(C)(C)O2,18%
5,O=C(NC(N1CCN(c2cc3c(cc2F)c(=O)c(C(=O)O)cn3C2CC2)CC1)(C(F)(F)F)C(F)(F)F)c1ccccc1,4%
6,Fc1cc(F)c(F)c(S)c1F,-1%
7,COc1ccc2cc3c4cc5c(cc4cc[n+]3cc2c1OC)OCO5,68%
8,CCCCCCCCNCCCCCCCC,82% (active)
9,Nc1cc(Cl)ccc1Nc1ccccc1,9%
10,O=C(/C(=C/c1ccc(O)cc1)c1ccccc1)c1ccccc1,39%
11,O=Cc1ccccc1C=O,-3%
12,C1=CCN([B-](c2ccccc2)[C+]2CCCCC2)C=C1,-5%
13,CC/C(=C(\c1ccccc1)c1ccc(OCC[N+](C)(C)C)cc1)c1ccccc1,74% (active)
14,O=S(=O)(c1cccc(C(F)(F)F)c1)N1c2ccccc2-n2cccc2C1c1cccnc1 (stereo not given),18%
15,Nc1ccc2c(c1)C(=O)c1c(F)cccc1-2,-70%
16,CN(C)/C(=N/C(=S)Nc1ccccc1)SCc1ccccc1,11%
17,CCN(CC)C(=S)N/N=C(\C)c1ccccc1O,-3%
18,CC(C)OC(=O)NNc1cc(Cl)ccc1Cl,17%
19,CC(C)CCC[C@@H](C)[C@H]1CC[C@H]2[C@@H]3CC[C@H]4C[C@H](N)CC[C@]4(C)[C@H]3CC[C@]12C,-9%
20,O=C1c2ccccc2-c2ccc(N=Cc3ccccc3)cc21,5%

# — PubChem BioAssay (NCI)
